Assay results as given in PubChem BioAssay.
The source made the active and inactive calls.

Assays:
[1] = compounds binding Alexa647 anti-His antibody – biochemical, small-molecule microarray, 635 nm fluorescence, artefact control for SMM control protein annotation, primary screen (AID 1128); settings: higher = more signal;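 note: score merges feature fluorescence with signal-to-noise for each printed compound spot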
[2] = test system: Human papillomavirus type 1a E7 protein (residues 1-88); assay: HPV1a E7 small-molecule binders, primary screen, biochemical, small-molecule microarray, residues 1-88, 635 nm (AID 1129); settings: small-molecule microarray binding, fluorescence 635 nm; higher = more signal
[3] = molecular target: Focal adhesion kinase 1 (Homo sapiens) (UniProt Q05397); assay: PTK2 protein binding on printed compound slides – biochemical, small-molecule microarray, 635/667 nm fluorescence, BSA, DTT, primary screen (AID 1130); settings: 635 nm fluorescence, higher = more signal;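 note: composite of spot emission at 667 nm and signal to noise over triplicate slides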
Focal adhesion kinase 1 (Homo sapiens), sequence (Q05397 whole entry, looked up): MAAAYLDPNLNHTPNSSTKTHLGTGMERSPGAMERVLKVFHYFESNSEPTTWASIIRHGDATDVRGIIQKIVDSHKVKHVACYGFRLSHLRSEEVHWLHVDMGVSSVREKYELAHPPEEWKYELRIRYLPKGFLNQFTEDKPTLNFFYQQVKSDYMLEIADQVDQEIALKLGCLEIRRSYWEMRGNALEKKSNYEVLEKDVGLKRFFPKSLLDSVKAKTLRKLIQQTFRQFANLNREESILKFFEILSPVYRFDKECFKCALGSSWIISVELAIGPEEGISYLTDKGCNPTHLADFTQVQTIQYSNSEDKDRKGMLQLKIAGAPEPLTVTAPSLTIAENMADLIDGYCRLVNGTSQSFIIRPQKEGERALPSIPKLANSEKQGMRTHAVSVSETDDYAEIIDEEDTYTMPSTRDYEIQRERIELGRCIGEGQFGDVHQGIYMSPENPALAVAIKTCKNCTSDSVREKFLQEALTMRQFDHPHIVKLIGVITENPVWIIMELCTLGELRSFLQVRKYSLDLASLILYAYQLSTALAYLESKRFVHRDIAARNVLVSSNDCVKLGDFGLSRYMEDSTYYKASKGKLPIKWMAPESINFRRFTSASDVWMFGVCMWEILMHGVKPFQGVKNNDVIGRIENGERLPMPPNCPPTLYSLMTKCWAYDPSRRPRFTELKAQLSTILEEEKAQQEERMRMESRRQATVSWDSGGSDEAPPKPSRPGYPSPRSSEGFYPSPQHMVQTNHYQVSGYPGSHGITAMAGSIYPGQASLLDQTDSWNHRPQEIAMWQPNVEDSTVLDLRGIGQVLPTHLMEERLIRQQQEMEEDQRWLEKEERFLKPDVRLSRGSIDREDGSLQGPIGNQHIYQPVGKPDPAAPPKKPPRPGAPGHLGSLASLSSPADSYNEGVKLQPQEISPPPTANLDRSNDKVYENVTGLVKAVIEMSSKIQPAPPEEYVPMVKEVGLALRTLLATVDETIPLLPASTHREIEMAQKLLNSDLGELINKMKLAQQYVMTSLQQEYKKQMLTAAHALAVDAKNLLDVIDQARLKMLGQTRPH

[4] = test system: Fibrinogen (Alexa647-labelled); assay: Alexa647-fibrinogen binding to printed small molecules – biochemical, small-molecule microarray, 635/667 nm fluorescence, artefact control for SMM control-protein annotation, profiling panel (AID 1131); settings: fibrinogen-A647 binding fluorescence, higher = more signal;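 note: z-score merges 667 nm fluorescence with per-spot signal-to-noise over triplicate slides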
[5] = molecular target: Follistatin (Homo sapiens) (UniProt P19883); assay: FST protein binding to printed compounds – biochemical, small-molecule microarray, 635/667 nm fluorescence, primary screen (AID 1132); settings: 635 nm fluorescence, higher = more signal
Follistatin (Homo sapiens), sequence (P19883 whole entry, looked up): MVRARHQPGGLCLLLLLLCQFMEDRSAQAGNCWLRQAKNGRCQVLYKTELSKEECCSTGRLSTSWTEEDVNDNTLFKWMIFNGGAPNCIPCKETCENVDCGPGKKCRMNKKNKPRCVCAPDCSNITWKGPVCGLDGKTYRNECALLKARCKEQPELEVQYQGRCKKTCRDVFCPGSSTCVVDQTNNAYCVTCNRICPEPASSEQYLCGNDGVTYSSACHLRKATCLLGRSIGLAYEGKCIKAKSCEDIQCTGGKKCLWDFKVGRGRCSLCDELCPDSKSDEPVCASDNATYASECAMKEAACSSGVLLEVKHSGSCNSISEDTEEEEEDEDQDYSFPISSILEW

[6] = molecular target: Fibroblast growth factor 2 (Homo sapiens) (UniProt P09038); assay: basic fibroblast growth factor binding to printed compounds – biochemical, small-molecule microarray, 635/667 nm fluorescence, primary screen (AID 1133); settings: FGF2, fluorescence 635/667, higher = more signal
Fibroblast growth factor 2 (Homo sapiens), sequence (P09038 whole entry, looked up): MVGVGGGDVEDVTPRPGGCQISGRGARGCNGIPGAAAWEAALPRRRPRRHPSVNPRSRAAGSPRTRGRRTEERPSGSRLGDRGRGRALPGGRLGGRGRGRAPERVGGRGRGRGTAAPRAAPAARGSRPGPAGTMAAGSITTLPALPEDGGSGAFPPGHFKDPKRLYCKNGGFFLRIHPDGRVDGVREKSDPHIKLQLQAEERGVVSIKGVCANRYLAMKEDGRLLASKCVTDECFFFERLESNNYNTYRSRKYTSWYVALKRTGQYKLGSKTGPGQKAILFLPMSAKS

[7] = JC-1 mitochondrial potential readout, lung cancer cells – cell-based, A549, JC-1 fluorescence, basal, 24 h, 100 nL, profiling panel (AID 1138); settings: higher = more signal;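 note: A549 lung adenocarcinoma cells under basal conditions with no added stimulus; test concentration not given here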
Lefty1 = Lefty1 protein binding to printed compounds – biochemical, small-molecule microarray, 635/667 nm fluorescence, primary screen (AID 1139); settings: fluorescence 635/667, higher = more signal
[8] = test system: wheat germ agglutinin (Triticum aestivum), Alexa647-labelled; assay: Alexa647-WGA lectin binding to printed small molecules – biochemical, small-molecule microarray, 635/667 nm fluorescence, artefact control for SMM control-protein annotation, profiling panel (AID 1140); settings: WGA-A647 binding, 635 nm fluorescence, higher = more signal;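 note: score merges 667 nm feature emission with signal to noise over triplicate slides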
[9] = molecular target: Luciferin 4-monooxygenase (Photinus pyralis) (UniProt P08659); assay: inhibition of purified Photinus pyralis luciferase – biochemical, luminescence, purified enzyme, 2006 set, primary screen (AID 1141); settings: purified firefly luciferase, SteadyGlo luminescence, 30 min; higher = more signal, called active from +8 up or from −8 down;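 note: cell-free assay with purified firefly luciferase at 100 ng per well in PBS; test concentration not given here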
Luciferin 4-monooxygenase (Photinus pyralis), sequence (P08659 whole entry, looked up): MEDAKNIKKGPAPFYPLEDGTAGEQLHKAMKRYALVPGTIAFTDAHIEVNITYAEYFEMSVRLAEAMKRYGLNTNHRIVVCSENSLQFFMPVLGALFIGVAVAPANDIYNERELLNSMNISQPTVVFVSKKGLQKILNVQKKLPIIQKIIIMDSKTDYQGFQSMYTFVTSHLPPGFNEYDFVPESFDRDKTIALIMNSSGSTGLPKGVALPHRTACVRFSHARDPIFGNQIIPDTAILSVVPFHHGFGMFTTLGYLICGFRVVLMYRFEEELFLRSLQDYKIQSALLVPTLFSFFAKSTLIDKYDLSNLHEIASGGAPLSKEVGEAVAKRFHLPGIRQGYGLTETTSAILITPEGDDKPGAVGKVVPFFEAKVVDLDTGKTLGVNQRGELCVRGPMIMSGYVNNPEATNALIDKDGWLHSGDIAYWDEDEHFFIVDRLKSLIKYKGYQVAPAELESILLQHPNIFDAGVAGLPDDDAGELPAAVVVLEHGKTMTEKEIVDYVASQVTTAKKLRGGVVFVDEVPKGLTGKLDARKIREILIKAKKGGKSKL

| Structure (SMILES) | composite z-score [1] | composite z-score [2] | composite z-score [3] | composite z-score [4] | composite z-score [5] | composite z-score [6] | z-score [7] | composite z-score (Lefty1) | composite z-score [8] | z-score [9] |
| --- | --- | --- | --- | --- | --- | --- | --- | --- | --- | --- |
| COCCOC(=O)N1C(=O)[C@@]2(c3cc(C#CCCO)ccc31)[C@H](C(=O)N1CCN(c3ncccn3)CC1)[C@H]1C(=O)O[C@H](c3ccccc3)[C@H](c3ccccc3)N1[C@@H]2c1ccc(OCCO)cc1 | 1.12 | 1.23 | -0.293 | 0.972 | 1.21 | 1.29 | -1.28 | 0.92 | 1.02 | -0.21 (inactive) |
| COc1cccc(C)c1NC(=O)O[C@H]1[C@H](OC(=O)Nc2ccccc2)[C@@H](OC(=O)Nc2ccccc2)[C@@H](OC)O[C@@H]1CO | 1.78 | 1.29 | 0.452 | 1.01 | 1.38 | 0.432 | -1.54 | 0.662 | 1.04 | -0.321 (inactive) |
| CC(C)(C)OC(=O)N1[C@@H](C=C(Br)Br)COC1(C)C | 0.286 | 0.974 | -0.0276 | 0.592 | 0.652 | 0.65 | 0.206 | 0.519 | -0.0422 | -1.04 (inactive) |
| Cc1cccc([C@H]2C[C@H]3C(Br)=C[C@@]2(CO)C(=O)[C@]32CO2)c1 | 0.338 | -0.15 | 0.259 | -1.05 | 0.39 | -0.117 | -0.843 | 0.433 | -0.549 | 0.75 (inactive) |
| COCCCNC(=O)[C@@]1(c2ccc([N+](=O)[O-])cc2)CC(=O)N(C2CCCCC2)[C@@H]1c1ccc(CO)cc1I | 3.3 | 1.2 | 0.964 | 0.014 | 1.45 | 1.44 | 2.77 | 0.418 | 0.524 | -0.883 (inactive) |
| COC(=O)Cn1c(C(=O)N(C)C)cc2c1C[C@H]1CN(C(=O)c3ccccc3)[C@@](Cc3ccccc3)(C(=O)OC)[C@@H]21 | 0.733 | 0.278 | 0.499 | -0.254 | -0.253 | 0.179 | 0.553 | -0.0528 | 0.533 | 3.15 (inactive) |
| O=C1C2C=CC(C(O)C3CCCCC3)N(Nc3ccccc3F)C2C(=O)N1c1ccccc1 (stereo not given) | 1.87 | 1.23 | 1.76 | 1.01 | 1.17 | -0.494 | -0.791 | 0.168 | 0.682 | -1.02 (inactive) |
| O=C(N1CCOCC1)[C@]1(CCS(=O)(=O)c2ccccc2)N=C(c2ccc(OCCCO)cc2)O[C@@H]1c1ccccc1 | 2.94 | 1.23 | 0.99 | 0.996 | 1.25 | 0.23 | 1.1 | -0.588 | 1.29 | -1.55 (inactive) |
| [N-]=[N+]=Nc1ccccc1C[C@]1(C(N)=O)COC(c2ccc(OCCCO)cc2)=N1 | 0.809 | -0.835 | 0.214 | -0.445 | 0.91 | -0.261 | -0.566 | -0.954 | 0.99 | -8.73 (active) |
| CN1C(=O)C2C=CC(C(O)c3ccc([N+](=O)[O-])cc3)N(Nc3ccccc3)C2C1=O (stereo not given) | 0.358 | 1.23 | 0.36 | 0.999 | 1.26 | 0.531 | -0.387 | 0.0022 | 1.04 | -0.53 (inactive) |
| CCOC(=O)C[C@H]1[C@H](OC(=O)c2cc3ccccc3oc2=O)[C@@H](NC(=O)Cc2ccc(OC)cc2)c2cc(OCCCO)ccc2N1C(=O)Cc1ccc(OC)cc1 | -0.279 | -0.624 | 0.122 | 1.03 | 0.705 | 0.453 | -0.202 | 0.983 | 0.348 | 0.827 (inactive) |
| O=C1O[C@@H](c2ccccc2)[C@@H](c2ccccc2)N2[C@@H](c3ccccc3OCCO)[C@]3(C(=O)Nc4ccc(C#CC5(O)CCCCCC5)cc43)[C@@H](C(=O)N3CCCCCCC3)[C@H]12 | 2.72 | 1.27 | 4.12 | 0.89 | 1.58 | 0.718 | -1.1 | 1.99 | 1.67 | -0.37 (inactive) |
| COc1cc2c(cc1OC)CN(C(=O)[C@@H]1[C@H]3C(=O)O[C@H](c4ccccc4)[C@H](c4ccccc4)N3[C@H](c3ccc(O)cc3)[C@@]13C(=O)Nc1ccc(C#CC4=CCCCC4)cc13)CC2 | 1.76 | 1.19 | 0.453 | 0.863 | 1.08 | 0.493 | -0.637 | 1.46 | 1.06 | -1.33 (inactive) |
| CC(CO)N1C(=O)[C@@H]2[C@H]3C(=O)OCC=C[C@H]3OC23C=CCN(c2ccc4ccccc4c2)C(=O)[C@@H]13 (stereo not given in full) | -0.786 | -1.21 | 0.204 | -1.83 | -2.31 | -1.55 | 0.599 | -2.07 | -0.515 | -0.0768 (inactive) |
| COCCOC(=O)N1C(=O)[C@@]2(c3cc(C#CCC(C(=O)OC)C(=O)OC)ccc31)[C@H](C(N)=O)[C@H]1C(=O)O[C@H](c3ccccc3)[C@H](c3ccccc3)N1[C@@H]2c1ccccc1OCCO | 0.737 | 1.09 | 0.225 | 0.927 | 1.32 | 1.57 | -0.116 | 1.26 | 0.556 | -0.617 (inactive) |
| O=C1OCC=C[C@H]2OC34C=CCN(Cn5nnc6ccccc65)C(=O)[C@H]3N(CCO)C(=O)[C@@H]4[C@@H]12 (stereo not given in full) | 1.68 | -0.696 | -0.619 | -1.41 | -1.32 | -1.46 | -0.546 | -1.17 | -0.944 | 0.0848 (inactive) |
| [N-]=[N+]=NCc1ccccc1[C@H]1OC(c2ccc(OCCCO)cc2)=N[C@@]1(Cc1ccccc1N=[N+]=[N-])C(N)=O | 1.03 | 1.14 | 0.579 | 1.01 | 1.21 | 0.27 | 0.145 | 0.174 | 1.21 | -3.23 (inactive) |
| O=C1NC(=O)C2C1C=CC(C(O)C(c1ccccc1)c1ccccc1)N2Nc1ccccn1 (stereo not given) | 2.42 | 1.15 | 0.595 | 0.987 | 0.709 | 1.06 | 0.669 | -0.0403 | 0.843 | -2.04 (inactive) |
| CC(C)c1ccc(NN2C(C(O)c3ccccc3)C=CC3C(=O)N(c4ccccc4)C(=O)C32)cc1 (stereo not given) | 0.593 | 1.19 | 0.684 | 1.02 | 0.075 | -0.522 | 0.266 | -0.56 | 1.13 | -2.04 (inactive) |
| COC(=O)[C@@]1(Cc2ccc(F)cc2)[C@H]2c3cc(C(=O)N4CCCC4)n(Cc4ccc(OC(F)(F)F)cc4)c3C[C@H]2CN1C(=O)c1ccccc1 | -0.509 | 1.05 | 0.415 | -0.276 | -0.752 | -0.685 | 0.559 | -1.69 | 0.135 | 1.38 (inactive) |
| CC(C)N1C(=O)[C@@]2(Cc3ccccc31)c1ccccc1C(=O)N(Cc1ccccc1C(F)(F)F)[C@H]2c1ccc(CO)cc1 | 0.175 | 0.174 | 0.368 | -0.0628 | 0.902 | 1.18 | -0.602 | 0.76 | -0.203 | -0.301 (inactive) |
| COC(=O)[C@@]1(Cc2ccc(OC)cc2)[C@@H]2[C@@H](CC(=O)[C@H]2CC(=O)C(=O)N(C)C)CN1C(=O)c1ccccc1 | 2.06 | 1.24 | 0.462 | 1 | 0.594 | 0.153 | 0.257 | -0.477 | 1.34 | -0.273 (inactive) |
| CC[C@@H](O[Si](C#C[Si](C(C)C)(C(C)C)C(C)C)(C(C)C)C(C)C)c1cn(Cc2cccc(Cl)c2)nn1 | 0.448 | 0.79 | 0.357 | 0.377 | 0.371 | 0.46 | -0.153 | 0.809 | 0.23 | 0.433 (inactive) |
| COCCOC(=O)N1C(=O)[C@@]2(c3cc(C#CCC(C(=O)OC)C(=O)OC)ccc31)[C@H](c1ccc(O)cc1)N1[C@H](c3ccccc3)[C@H](c3ccccc3)OC(=O)[C@H]1[C@@H]2C(=O)N1CCc2cc(OC)c(OC)cc2C1 | 2.46 | 1.2 | 0.362 | 0.741 | 1.27 | 1.26 | 0.627 | 0.633 | 0.801 | -1.05 (inactive) |
| C=CCNC(=O)[C@@H]1[C@H]2C(=O)O[C@H](c3ccccc3)[C@H](c3ccccc3)N2[C@H](c2ccc(O)cc2)[C@@]12C(=O)N(C(=O)OCCOC)c1ccc(C#CCC(C(=O)OC)C(=O)OC)cc12 | 1.06 | 1.19 | 0.214 | 0.271 | 1.13 | 0.722 | 0.556 | 0.719 | 0.94 | 0.367 (inactive) |
| C=C(/C=C\CNS(=O)(=O)c1ccc(C)cc1)[C@H](O)[C@H]1CCCN1S(=O)(=O)c1ccccc1[N+](=O)[O-] | 0.721 | 0.427 | 0.445 | 0.191 | 0.216 | 0.272 | -0.321 | 0.177 | 0.878 | -1.1 (inactive) |
| CCCCN1CC=CC23O[C@@H]4/C=C\CCCOC(=O)C4[C@H]2C(=O)N(CCCCCCO)[C@@H]3C1=O (stereo not given in full) | 0.193 | -0.0399 | 0.0326 | -1.21 | -1.02 | -0.621 | 1.56 | -0.331 | -0.13 | -0.0067 (inactive) |
| [N-]=[N+]=NCc1ccccc1C[C@@]1(C(=O)NCCN2CCOCC2)N=C(c2ccc(OCCCO)cc2)O[C@@H]1c1ccccc1 | 1.42 | 1.18 | 0.444 | 0.947 | 1.23 | -0.426 | 1.44 | 0.573 | 0.639 | -1.04 (inactive) |
| Cc1ccc(S[C@]2(C(=O)NC(C)C)CC(=O)N(Cc3ccccc3)[C@@H]2c2ccc(CO)cc2I)cc1 | -1.01 | -0.781 | -0.0673 | -0.771 | -1.35 | -0.409 | 1.32 | -1.64 | -1.09 | -0.629 (inactive) |
| COc1ccc(C#Cc2ccc3c(c2)[C@]2(C(=O)N3)[C@H](c3ccccc3OCCO)N3[C@H](c4ccccc4)[C@H](c4ccccc4)OC(=O)[C@H]3[C@@H]2C(=O)NC[C@H](O)c2ccccc2)cc1 | 1.05 | 1.14 | 1.31 | 0.848 | 1.27 | 1.62 | -1.25 | 1.06 | 0.319 | 0.412 (inactive) |
